According to the supplement of paper PMC12808144:
Values without a mark were called inactive.

Test system: NHEM-hTERT
Assay: cell viability relative to DMSO control (fraction of DMSO control); higher = less cytotoxic, active = 0.5 or less
Settings: 1 µM; 120 h
Procedure, shortened: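 Patient-derived Mel-DCC-11, its resistant subline Mel-DCC-11-R (alone and with 8 µM of its selecting drug) and NHEM-hTERT immortalized melanocytes were exposed for 120 h to 315 approved anti-cancer drugs at 1 µM in duplicate. Luminescence was read with ATPlite 1step. Viability was normalised to vehicle controls and averaged over duplicates.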

Row | Compound | cell viability
1 | CC[C@]1(O)C[C@H]2CN(CCc3c([nH]c4ccccc34)[C@@](C(=O)OC)(c3cc4c(cc3OC)N(C=O)[C@H]3[C@@](O)(C(=O)OC)[C@H](OC(C)=O)[C@]5(CC)C=CCN6CC[C@]43[C@@H]65)C2)C1.O=S(=O)(O)O [Vincristine sulfate] | 0.642
2 | O=c1cc(O)c(Cl)c[nH]1 [Gimeracil] | 0.996
3 | CN(N=O)C(=O)N[C@@H]1[C@@H](O)[C@H](O)[C@@H](CO)O[C@@H]1O [Streptozocin] | 1.11
4 | CN(C)c1nc(N(C)C)nc(N(C)C)n1 [Altretamine] | 0.945
5 | COc1cc2c(Oc3ccc4[nH]c(C)cc4c3F)ncnc2cc1OCCCN1CCCC1 [Cediranib] | 0.891
6 | O=c1ccn([C@@H]2O[C@H](CO)[C@@H](O)[C@H]2O)c(=O)[nH]1 [Uridine] | 1.05
7 | CS(=O)(=O)O.Cc1ccc(NC(=O)c2ccc(CN3CCN(C)CC3)cc2)cc1Nc1nccc(-c2cccnc2)n1 [Imatinib Mesylate] | 0.965
8 | CCc1ccc(CCOc2ccc(CC3SC(=O)NC3=O)cc2)nc1.Cl (stereo unspecified) [Pioglitazone hydrochloride] | 1.09
9 | O=C(Nc1c(Cl)cncc1Cl)c1ccc(OC(F)F)c(OCC2CC2)c1 [Roflumilast] | 0.841
10 | C#Cc1cccc(Nc2ncnc3cc4c(cc23)OCCOCCOCCO4)c1 [Icotinib] | 1.18
11 | CN(CCOc1ccc(CC2SC(=O)NC2=O)cc1)c1ccccn1.O=C(O)/C=C\C(=O)O (stereo unspecified) [Rosiglitazone maleate] | 1.06
12 | CCOC(=O)[C@@H](N)Cc1ccc(-c2cc(O[C@H](c3ccc(Cl)cc3-n3ccc(C)n3)C(F)(F)F)nc(N)n2)cc1.O=C(O)CNC(=O)c1ccccc1 [Telotristat Etiprate] | 1.04
13 | CC1=C(/C=C/C(C)=C/C=C/C(C)=C/C=C/C=C(C)/C=C/C=C(C)/C=C/C2=C(C)CCCC2(C)C)C(C)(C)CCC1 [Beta-Carotene] | 0.916
14 | NCCNc1ccc(NCCN)c2c1C(=O)c1ccncc1C2=O.O=C(O)/C=C\C(=O)O.O=C(O)/C=C\C(=O)O [Pixantrone dimaleate] | 0.889
15 | COc1ccc2cc1Oc1ccc(cc1)C[C@H]1c3c(cc4c(c3Oc3cc5c(cc3OC)CCN(C)[C@@H]5C2)OCO4)CCN1C [Cepharanthine] | 1.13
16 | COc1cc2c(cc1O)CC[C@@H]1[C@@H]2CC[C@]2(C)[C@@H](O)CC[C@@H]12 [2-Methoxyestradiol] | 0.87
17 | CCCCCCCCCCCCCCCCCCOCC(O)CO (stereo unspecified) [Batyl alcohol] | 1.07
18 | COc1cccc2c1C(=O)c1c(O)c3c(c(O)c1C2=O)C[C@@](O)(C(=O)CO)C[C@@H]3O[C@H]1C[C@H](N)[C@H](O)[C@H](C)O1.Cl [Doxorubicin hydrochloride] | 0.454 (active)

Row | Compound | cell viability
19 | COC(=O)Nc1nc2ccc(C(=O)c3cccs3)cc2[nH]1 [Nocodazole] | 0.63
20 | CN(C)CCCN1c2ccccc2Sc2ccc(Cl)cc21.Cl [Chlorpromazine hydrochloride] | 1.06
21 | CNC(=O)c1cc(Oc2ccc(NC(=O)Nc3ccc(Cl)c(C(F)(F)F)c3)cc2)ccn1 [Sorafenib] | 1.02
22 | COc1c2occc2cc2ccc(=O)oc12 [8-Methoxypsoralen] | 1.09
23 | CCc1cc2c(cc1N1CCC(N3CCOCC3)CC1)C(C)(C)c1[nH]c3cc(C#N)ccc3c1C2=O [Alectinib] | 0.977
24 | CC(=O)Nc1cccc(-n2c(=O)n(C3CC3)c(=O)c3c(Nc4ccc(I)cc4F)n(C)c(=O)c(C)c32)c1 [Trametinib] | 0.453 (active)
25 | CS(=O)(=O)c1ccc(C(=O)Nc2ccc(Cl)c(-c3ccccn3)c2)c(Cl)c1 [Vismodegib] | 0.961
26 | COc1ccc(C(Cl)=C(c2ccc(OC)cc2)c2ccc(OC)cc2)cc1 [Chlorotrianisene] | 0.795
27 | COc1cc2c(N3CCN(C(=O)Nc4ccc(OC(C)C)cc4)CC3)ncnc2cc1OCCCN1CCCCC1 [Tandutinib] | 1.15
28 | CCCS(=O)(=O)Nc1ccc(F)c(C(=O)c2c[nH]c3ncc(-c4ccc(Cl)cc4)cc23)c1F [Vemurafenib] | 0.746
29 | N#Cc1ccc(C(c2ccc(C#N)cc2)n2cncn2)cc1 [Letrozole] | 1.03
30 | Nc1nc(=O)c2c(CCc3ccc(C(=O)N[C@@H](CCC(=O)[O-])C(=O)[O-])cc3)c[nH]c2[nH]1.[Na+].[Na+] [Pemetrexed Disodium Hydrate] | 0.995
31 | Cl.Cl.Cl.Cl.Cl.Cl.Cl.Cl.c1cc(CN2CCCNCCNCCCNCC2)ccc1CN1CCCNCCNCCCNCC1 [AMD 3100 octahydrochloride] | 1.14
32 | O=c1[nH]cc(F)c(=O)[nH]1 [Fluorouracil] | 1.01
33 | CCN(CC)CCNC(=O)c1c(C)[nH]c(/C=C2\C(=O)Nc3ccc(F)cc32)c1C [Sunitinib] | 0.591
34 | Cc1coc2c1C(=O)C(=O)c1c-2ccc2c(C)cccc12 [Tanshinone I] | 0.983
35 | NC(=O)c1ncn([C@@H]2O[C@H](CO)[C@@H](O)[C@H]2O)c1N [AICAR (Acadesine)] | 1.06
36 | Cc1c(C(=O)Nc2ccc(N3C[C@@H](C)O[C@@H](C)C3)nc2)cccc1-c1ccc(OC(F)(F)F)cc1 [Sonidegib] | 1.04
